# Compound activity (PubChem)
# FMDV antiviral: foot and mouth disease virus antiviral activity | FMDV antiviral cell-based qHTS | 410,000 compounds, 1.2% hits | Potency, µM (top dose mostly 57.9 µM), for the others: top-dose activity change, negative = inhibition, hits mostly inhibitors; calls by dose curve; tested in HEK293T cells; further: read-out not given here; potency means the concentration at half of the fitted maximal effect; nearly all actives have a fitted effect of over 45% in size
# HCV inh: inhibitors of hepatitis C virus infection; Huh7.5.1 HCVcc-Cre infection, luciferase reporter, 44 h; Potency, µM (doses to about 41.8 µM), for the others: at the top dose activity change, negative = inhibition, most hits filed as inhibitors; 340,000 compounds, 3.4% hits; further: potency means the concentration at half of the fitted maximal effect
#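 Cells (1,000/well) were plated 4 h before compound, then infected with HCVcc-Cre virus (~0.5 moi). After 44 h further culture, infection was read as luciferase luminescence following a 15 min substrate incubation at room temperature.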
# HCMV antiviral: inhibitors of human cytomegalovirus | HFF cells, HCMV-luciferase reporter, 72 h; active compounds read low | activity change, negative = inhibition, % at 57.5 µM | 410,000 compounds, 4.5% hits | AID 1259415; in the data active means activity change below about -60%; inconclusive means no clear call, values can overlap the other calls; inactive means above about -39%
#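 Screen run at 2 compound doses on HFFs infected with reporter HCMV, MOI 1 PFU/cell. Luciferase activity from cell lysates at 72 h post infection gave inhibition relative to buffer-only and Salinomycin wells.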
# AmpC no deterg: inhibitors of E. coli AmpC beta-lactamase without detergent; P00811; 330,000 compounds, 0.52% hits; AmpC nitrocefin hydrolysis, absorbance 480 nm, 0.0001% Triton; Potency, µM (highest dose often 57.1 µM), for the others: top-dose activity change, negative = inhibition, usual class: inhibitors;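 further: potency means the concentration at half of the fitted maximal effect; plate controls were no compound for no effect and no enzyme for full effect; nearly all actives have a fitted effect of over 20% in size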
# Target sequence (P00811 whole entry, looked up): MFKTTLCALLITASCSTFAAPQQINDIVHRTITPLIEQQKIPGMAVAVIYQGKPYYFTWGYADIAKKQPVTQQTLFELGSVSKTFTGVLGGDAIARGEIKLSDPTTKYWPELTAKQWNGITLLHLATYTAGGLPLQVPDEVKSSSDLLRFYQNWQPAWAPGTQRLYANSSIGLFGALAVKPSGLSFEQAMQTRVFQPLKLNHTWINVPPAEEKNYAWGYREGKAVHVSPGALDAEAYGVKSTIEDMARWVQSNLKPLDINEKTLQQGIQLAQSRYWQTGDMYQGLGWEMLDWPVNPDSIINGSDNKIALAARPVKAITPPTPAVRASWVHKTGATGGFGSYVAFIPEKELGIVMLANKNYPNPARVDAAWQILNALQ
#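 20 mM phosphate pH 7.0 + 0.01% (detergent screen) or 0.0001% Triton X-100; 5.3 nM AmpC reagent; cpd preinc 15 min RT; nitrocefin (800 uM stock) to start; A480 q20 s × 4 min; Activity was normalised to no-enzyme and no-compound control wells.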
# AmpC detergent: AmpC beta-lactamase inhibition with detergent present. 370,000 compounds, 0.041% hits. Potency, µM (titrated, usually from 114 µM), for inactives: at the highest dose activity change, negative = inhibition, most hits filed as inhibitors. AmpC hydrolysis of nitrocefin, absorbance 480 nm, 0.01% Triton. P00811;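 further: potency means the concentration at half of the fitted maximal effect; 0% = no-compound wells and -100% = no-enzyme wells; nearly all actives have a fitted effect of over 25% in size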
#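 AmpC (5.3 nM in the dispensed reagent) in 20 mM phosphate pH 7.0 with 0.01% (detergent screen) or 0.0001% Triton X-100 was preincubated with compounds for 15 min at room temperature. Nitrocefin was then added from an 800 uM solution, and hydrolysis was followed at 480 nm.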
# Starred values were filed as active, the others as inactive; ? = inconclusive; . = not tested or not shown; + = active, no number. In the library only some 7.3% were active in any assay of this set; here they are far more common. Unless noted, the call rests on the fitted dose curve; in most records, active means well fitted curve in the direction sought with a large enough effect; inconclusive means small, poorly fitted or top-dose-only effect, or another doubt; inactive means no such curve, though single readings can be large; an effect the other way counts as inactive or inconclusive. Unless noted, on the % scale 0 is the no-effect control and ±100 the full control effect.
SMILES,FMDV antiviral,HCV inh,HCMV antiviral,AmpC no deterg,AmpC detergent
CC(=O)c1cc(-c2ccccc2)n(CC(=O)Nc2cccc(C)c2)c1C,?,-19.1%,-28.5,14.1µM*,?
O=c1[nH]c(=O)n(-c2ccc(F)cc2)c2c1C(C(F)(F)F)(C(F)(F)F)N=C(c1ccc(F)cc1)N2,10µM*,12.6µM*,-99.4*,-19.2%,-8.1%
Cc1nn(-c2ccc(F)cc2)c2nc(N)c(C#N)c(-c3ccc(O)c(O)c3)c12,?,?,33.4,14.1µM*,1.9%
NS(=O)(=O)c1ccc(CCNC(=O)CNC(=O)c2ccc(F)cc2)cc1,-13.3%,31.0%,-5.6,-5.3%,2.8%
COc1ccc(C)cc1NC(=O)C1CCCN(S(=O)(=O)c2cnc[nH]2)C1 (stereo not given),-14.7%,-0.6%,-60.8*,-7.7%,?
COc1ccc(OC)c(NC(=O)c2cc3n(n2)C(C(F)(F)F)CC(c2ccc4c(c2)OCO4)N3)c1 (stereo not given),0.0%,31.6µM*,-29.5,-33.9%,-1.6%
CCC(=O)N1CCc2cc(S(=O)(=O)N3CCc4ccccc43)ccc21,-15.7%,-7.6%,-6.6,-1.9%,-7.2%
CCc1nn(CC(=O)NCCc2ccc(OC)c(OC)c2)c(=O)c2cc3occc3n12,-10.1%,.,-4.6,.,-2.2%
CC(C)n1c(SCC(=O)Nc2ccc(F)cc2)nnc1C1CC1,-4.8%,10.3%,-28.1,-6.4%,?
O=c1[nH]c(=O)n(Cc2ccco2)c(O)c1C=NCc1ccc2c(c1)OCO2,0.0%,-0.3%,33.7,-23.8%,4.6%
CC(C)=CCn1c2ccc(NC(=O)NCc3ccc(F)cc3)cc2c(=O)n1C,-8.7%,.,19.4,.,.
Cc1cc(C)cc(COc2ccc3c(C)c(CC(=O)O)c(=O)oc3c2C)c1,-8.8%,15.1%,-15.8,-14.7%,-15.8%
Cc1noc(C)c1S(=O)(=O)N(C)C[C@@H]1OCc2cn(nn2)CCCC(=O)N([C@H](C)CO)C[C@H]1C,.,.,-14.4,.,.
Cc1ccc(CS(=O)(=O)c2ncc(Cl)c(C(=O)Nc3nc4ccc(F)cc4s3)n2)cc1,?,.,-93.3*,.,18.5%
O=C(Oc1ccc2c(c1)OCO2)c1cc2c(s1)CCC2,6.3%,6.6%,24.4,15.8µM*,-11.6%
Cc1ccc2c(c1)c1c(c(=O)n(Cc3ccccc3)c(=O)n1Cc1cccc(F)c1)n2C,-16.3%,.,30.1,.,-5.0%
CC(=O)Nc1ccc(S(=O)(=O)N2CCN(c3cc4c(cc3[N+](=O)[O-])n(C)c(=O)n4C)CC2)cc1,?,.,-28.1,63.6%,4.2%
COc1ccccc1-c1ccnc(-n2ncc(C(=O)NCc3cccnc3)c2C)n1,8.9%,.,.,.,.
COc1ccc(CCN2CN(S(=O)(=O)c3ccccc3)c3nc4ccccc4nc32)cc1,40.1%,-18.4%,-31.6,-26.6%,2.2%
CCC(C)Nc1nc2c(c(=O)n(C)c(=O)n2C)n1Cc1ccc(Cl)cc1 (stereo not given),-9.9%,-10.9%,65.5,31.5%,3.6%
Cc1ccc(S(=O)(=O)N2CCN(C(=O)c3ccc4ccccc4n3)CC2)c(C)c1,35.0%,-33.2%,8.7,34.8%,2.6%
Cc1ccc(-c2csc3nc(SCC(N)=O)n(Cc4ccccc4)c(=O)c23)cc1,31.6µM*,?,-28.0,-42.9%,?
CCOc1ccc(S(=O)(=O)Nc2cccc(N(C)S(C)(=O)=O)c2)cc1,-15.9%,10µM*,-35.4,-24.1%,?
CCN(CC)CCN1C(=O)c2ccccc2NC1c1ccc(F)cc1 (stereo not given),11.9%,-17.6%,20.1,-12.5%,-11.9%
O=C1CC(c2ccccc2)CC(O)=C1C=NCc1ccccc1 (stereo not given),.,10.3%,-26.6,-56.8%,-13.9%
SMILES,FMDV antiviral,HCV inh,HCMV antiviral,AmpC no deterg,AmpC detergent
Cc1ccc(S(=O)(=O)N(C)c2ccc(C(=O)N3CCN(Cc4ccc5c(c4)OCO5)CC3)cc2)cc1,15.8µM*,4.47µM*,-95.0*,131.6%,0.3%
Clc1ccc(Cl)c2sc(N3CCCC3)nc12,9.1%,?,-10.4,-8.0%,9.5%
CCOC(=O)[C@]12CCCC=C1N(Cc1cccc3ccccc13)C(=O)[C@H](CC(=O)NCc1ccc(OC)c(OC)c1)C2,?,.,-76.0*,.,.
O=C(/C=C\c1cccs1)c1c(O)ccc2ccc(=O)oc12,-24.0%,-7.1%,-61.6*,-23.0%,0.1%
COc1ccc(-c2nn(-c3ccccc3)cc2/C=N/NC(=O)c2ccc3c(c2)OCO3)cc1,.,.,.,58.2%,7.0%
COc1cccc(-c2ccnc(-n3ncc(C(=O)NCC(C)(C)CN(C)C)c3C)n2)c1,-12.7%,.,.,.,.
CSCCC(C(=O)Nc1c(C)cccc1C)n1c(-c2cnc(C)cn2)nc2ccccc21 (stereo not given),-8.2%,.,5.5,.,.
CCCC(C(=O)Nc1ccc(S(=O)(=O)N2CCCC2)cc1)c1ccccc1 (stereo not given),-24.3%,-18.3%,-34.8,-47.4%,5.1%
CCOC(=O)c1noc2c1CCC2,-2.4%,.,8.8,.,.
CN(C)CC(C)(O)c1ccc2c(c1)CN(Cc1cccn1-c1cccnc1)CCO2 (stereo not given),8.9%,.,.,.,.
Cn1nnnc1SCCCNCc1ccccc1OCc1ccccc1F,-17.3%,.,-36.2,.,0.4%
Oc1[nH]c2ccccc2c1N=Nc1nc(Nc2ccccc2)nc(N2CCOCC2)n1,?,14.1µM*,-102.7*,-26.4%,8.6%
O=C(Nc1cccc(C(F)(F)F)c1)C1Cc2c(-c3ccccc3Oc3ccccc3)ccnc2O1 (stereo not given),?,.,-16.1,.,.
COCC(=O)Nc1cc(C(=O)NC2CCc3ccccc32)c2c(c1)nc(-c1ccncc1)n2C (stereo not given),-15.7%,.,.,.,.
COc1ccc(N2CCN(C(=O)c3ccc(N(C)S(=O)(=O)c4ccc(OC)cc4)cc3)CC2)cc1,?,?,-62.7*,127.1%,3.2%
Cc1ccc(-c2cc(C(=O)N/N=C/c3c[nH]c4ccccc34)[nH]n2)cc1,-0.7%,?,-20.2,-30.3%,-0.8%
O=C(CN1C(=O)COc2ccccc21)NCCCN1CCCC1,-15.5%,-9.5%,+,11.1%,2.3%
CCOC(=O)N1CCN(C(=O)c2ccc(N(C)S(=O)(=O)c3ccc(C)cc3)cc2)CC1,-21.1%,14.1µM*,-19.2,146.6%,8.6%
O=C(CCc1nc(-c2ccccc2F)no1)Nc1ccc(Oc2ccccc2)cc1,?,?,-63.7*,-16.8%,-11.6%
COc1ccc(N2CCN(CCC(O)c3ccc4ccccc4c3)CC2)cc1 (stereo not given),-18.6%,-5.5%,-7.2,26.9%,3.1%
C/C(=N\NC(=O)c1ccc(NS(=O)(=O)c2cccs2)cc1)c1ccc(C(C)(C)C)cc1,-20.9%,7.08µM*,14.9,-55.3%,-3.9%
CCC(C)(C)NC(=O)Nc1cc(Cl)ccc1OC,1.8%,?,-61.5*,-26.8%,-8.6%
O=S(=O)(c1ccc(-c2csc(Nc3ccc(F)cc3)n2)cc1)N1CCCC1,?,?,-10.0,8.91µM*,-3.4%
Cc1ccccc1CSCC1Nc2ccc(C(=O)NCCc3ccccc3)cc2NC1=O (stereo not given),-18.6%,.,-23.2,.,.
COC(=O)c1ccc(CN2CCC3(CCC(CNC(=O)c4ccco4)O3)CC2)cc1 (stereo not given),2.9%,.,.,.,.
